Source: PubChem BioAssay
WRN helicase inh – WRN helicase (human) inhibition | Q14191 | WRN helicase unwinding, fluorescent forked duplex, kinetic | Potency, µM (series often up to 114 µM), inactives show top-dose activity change, negative = inhibition, most hits filed as inhibitors | actives 0.46% (n = 360,000) | AID 651768; note: % is set by controls: 0 for no effect and ±100 for the full control effect; nearly all actives have a fitted effect of over 55% in size
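Fluorescence dequenching readout, ex 525 nm/em 598 nm, kinetic mode: forked duplex DNA (100 nM final) with adjacent fluorophore and quencher unwound by WRN (20 nM final) with 2 mM ATP. Compound preincubation 15 min, room temperature.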
FEN1 inhibitor – human FEN1 inhibition. Potency, µM (top dose mostly 114 µM), for the others: top-dose activity change, negative = inhibition, most hits filed as inhibitors. P39748. AID 588795. actives 0.35% (n = 390,000). Recombinant FEN1 flap cleavage, fluorescence, 15 min; note: % is set by controls: 0 for no effect and ±100 for the full control effect; nearly all actives have a fitted effect of over 65% in size
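Reaction started by adding substrate (50 nM final) to 10 nM enzyme after 15 min room-temperature compound preincubation. Reads at 0 and 15 min, with data normalized and fitted to a four-parameter Hill equation.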
Pol eta inh-1 – inhibitors of human DNA polymerase eta. recombinant Pol eta, fluorescent DNA replication assay. Potency, µM (series often up to 114 µM), without a hit: at the top dose activity change, negative = inhibition, hits mostly inhibitors. actives 1.2% (n = 390,000). AID 588591; note: % is set by controls: 0 for no effect and ±100 for the full control effect
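Pol eta at 10 nM preincubated with compounds 15 min at room temperature; reaction started with fluorescent substrate (50 nM final) and read kinetically at 0 and 10 min.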
POLB inh – DNA polymerase beta (human) inhibition. Potency, µM (highest dose often 114 µM), for the others: top-dose activity change, negative = inhibition, actives largely listed as inhibitors. Pol beta primer extension/strand displacement, fluorescence kinetic. actives 1.3% (n = 340,000). P06746; note: % is set by controls: 0 for no effect and ±100 for the full control effect
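Reaction started by 50 nM substrate onto compound-treated Pol beta (10 nM, 15 min preincubation, room temperature); plates read at 0 min and 10 min. Normalized concentration-effect data fitted by four-parameter Hill equation.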
Pol iota inh – DNA polymerase iota (human) inhibition | Q9UNA4 | Pol iota fluorescent replication assay, 10 min | Potency, µM (series often up to 115 µM), for inactives: at the top dose activity, negative = inhibition, hits mostly inhibitors | actives 1% (n = 390,000) | AID 588590
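Pol iota at 10 nM preincubated 15 min with compounds at room temperature; reaction started with fluorescent substrate, 50 nM final. Fluorescence read kinetically at 0 and 10 min; buffer-only wells as negative control.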
Pol kappa inh-1 – inhibitors of human DNA polymerase kappa. purified Pol kappa, fluorescent DNA synthesis assay, 10 min. actives 0.53% (n = 400,000). Q9UBT6. Potency, µM (doses to about 107 µM), for inactives: at the highest dose activity, negative = inhibition, actives largely listed as inhibitors; note: % is set by controls: 0 for no effect and ±100 for the full control effect
Target sequence (Q9UBT6 whole entry, looked up): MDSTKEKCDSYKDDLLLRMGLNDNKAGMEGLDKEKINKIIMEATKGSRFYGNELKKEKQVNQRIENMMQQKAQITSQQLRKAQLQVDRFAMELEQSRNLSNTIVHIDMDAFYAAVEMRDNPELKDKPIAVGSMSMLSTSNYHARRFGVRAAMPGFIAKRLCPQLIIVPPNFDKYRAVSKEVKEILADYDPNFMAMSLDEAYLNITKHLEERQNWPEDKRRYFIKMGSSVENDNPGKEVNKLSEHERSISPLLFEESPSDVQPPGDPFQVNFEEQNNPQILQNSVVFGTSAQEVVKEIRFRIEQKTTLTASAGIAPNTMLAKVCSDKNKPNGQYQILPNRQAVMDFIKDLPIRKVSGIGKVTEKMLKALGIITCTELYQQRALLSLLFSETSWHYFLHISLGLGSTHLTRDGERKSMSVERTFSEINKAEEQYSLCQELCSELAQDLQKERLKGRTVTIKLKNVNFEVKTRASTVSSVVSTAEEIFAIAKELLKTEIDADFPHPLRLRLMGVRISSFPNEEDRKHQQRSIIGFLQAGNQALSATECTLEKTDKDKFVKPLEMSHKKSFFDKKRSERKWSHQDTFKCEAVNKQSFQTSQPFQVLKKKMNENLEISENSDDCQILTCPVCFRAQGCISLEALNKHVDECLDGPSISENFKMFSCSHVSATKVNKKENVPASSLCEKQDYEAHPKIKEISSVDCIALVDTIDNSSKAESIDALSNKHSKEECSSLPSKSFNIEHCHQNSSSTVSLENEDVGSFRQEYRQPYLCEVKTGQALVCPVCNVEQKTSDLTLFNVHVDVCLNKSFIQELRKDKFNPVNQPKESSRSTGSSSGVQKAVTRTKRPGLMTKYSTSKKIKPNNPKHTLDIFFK
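First, compounds were pin-transferred onto 10 nM Pol kappa. After 15 min at room temperature, substrate was added to 50 nM final. Fluorescence was then measured kinetically at 0 and 10 min.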
Pol kappa inh-2 – confirmation of human DNA polymerase kappa inhibitors | shares compounds with Pol eta inh-1 | Potency, µM, most hits filed as inhibitors | purified Pol-kappa, fluorescent strand-displacement substrate | actives 76% (n = 920) | AID 720501
Pol eta inh-2 – confirmation of human DNA polymerase eta inhibitors | shares compounds with Pol eta inh-1 | Pol eta primer extension, TAMRA/BHQ fluorescence, 10 min | Potency, µM, actives largely listed as inhibitors | actives 64% (n = 2,600)
* marks the source's active call; other numbers are inactive results; ? = inconclusive; · = no result shown; ! = not confirmed by another sample; [ ] = remark or other dose. A selection: hits, their analogues and other compounds. The true share with any hit is near 2.4%. Calls come from the whole dose curve; as a rule, active = well fitted curve in the direction sought with a large enough effect; inconclusive = small, poorly fitted or top-dose-only effect, or another doubt; inactive = no such curve, though single readings can be large; an effect the other way counts as inactive or inconclusive. Potency is the fitted concentration of half-maximal effect.

SMILES	WRN helicase inh	FEN1 inhibitor	Pol eta inh-1	POLB inh	Pol iota inh	Pol kappa inh-1	Pol eta inh-2	others
Cc1noc(NS(=O)(=O)c2ccc(NC(=O)CSc3nnc4c(n3)[nH]c3ccccc34)cc2)c1C	89µM*	-1%	25µM*	?	?	?	24*
Cc1cccc(OCC(=O)OCc2cc(=O)n3nc(-c4cccs4)sc3n2)c1	·	9%	?	25µM*	?	?	?
Cc1[nH]c2ccccc2c1/C=N/Nc1cccc(C(=O)O)c1	-12%	-20%	56µM*	?	?	?	?
CC(=O)c1ccc(NC(=O)c2noc3c2CCC3)cc1	-6%[11.6 µM]	-13%	45µM*	16µM*	25µM*	?	?
O=C(COc1ncnc2ccccc12)N1CCN(C(=O)c2ccco2)CC1	11%	1%	-13%	-1%	7%	-3%	·
COc1ccc(-c2c(C3C4C=CCC(C)C4C(=O)N3Cc3ccccc3)ccc3ccccc23)cc1 (centres undefined)	·	-6%	·	·	13%	-2%	·
COc1ccc(CCNC(=O)Cn2nnc(-c3ccc(Cl)cc3)n2)cc1OC	·	12%	-10%	-29%	-20%	-8%[60.1 µM]	·
CCc1ccc(NS(=O)(=O)c2ccc3[nH]cc(C(=O)NC4CCCC4)c(=O)c3c2)cc1	·	-11%	?	50µM*	89µM*	?	·	Pol kappa inh-2=?
COc1ccccc1CNC(=O)CN1C(=O)CCc2cc(S(=O)(=O)N3CCOCC3)ccc21	·	15%	-11%	-1%	?	-1%[60.1 µM]	·
Cc1ccc(N(C)S(=O)(=O)c2ccc3[nH]c(=O)ccc3c2)cc1	·	-10%	4%	29%	4%	2%	·
Cc1ccc(CNC(=O)c2ccc3c(O)c(S(=O)(=O)c4ccccc4)c(=O)[nH]c3c2)cc1	·	17%	1%	2%	10%	-8%	·
O=C(CSc1ccncc1)Nc1ccc(S(=O)(=O)Nc2nccs2)cc1	-30%	?	18µM*	2%	28µM*	?	48*
Cc1ccc(C)c(N2CCN(C(=O)CN3C(=O)CSc4c3c(C)nn4-c3ccccc3)CC2)c1	·	16%	-22%	-9%	12%	-14%	·
Cc1cc(Cl)n2c(nc3cc(F)c(F)cc32)c1C#N	-11%[11.6 µM]	-7%	56µM*	50µM*	6.3µM*	-1%	?
CCc1ccc2c(c1)c(=O)c(S(=O)(=O)c1ccccc1)cn2CC(=O)Nc1ccc(OC)cc1	·	15%	-8%	7%	27%	-5%	·
O=C(Nc1cccnc1)c1ccc(NS(=O)(=O)c2cc([N+](=O)[O-])ccc2Cl)cc1	-10%[11.6 µM]	-1%	22µM*	?	?	-52%	76*
O=C1NC(=S)NC1=Cc1ccco1	-118%	45µM*	13µM*	·	?	?	76*	Pol kappa inh-2=34*
CCOc1cc(CNC(=O)c2ccc(NC(=O)c3nsc4ccccc34)cc2)ccc1OC	·	2%	11%	-17%	-8%	2%[60.1 µM]	·
CC(=O)N1CCN(c2ccc(NS(=O)(=O)c3ccc4c(c3)CC(=O)N4)cc2)CC1	·	·	·	·	·	·	?
Nc1ccccc1NC(=O)c1ccc(CNC(=O)OCc2cccnc2)cc1	·	·	·	·	·	1%[60.1 µM]	·
O=C(/C=C/c1ccco1)NC(=S)Nc1ccccc1O	-8%[11.6 µM]	8%	-8%	22µM*	?	?	?
O=C1OCCC1Sc1nc2ccccc2c(=O)n1-c1ccc(F)cc1 (centres undefined)	3%	1%	9%	-23%	87%	-7%	·
O=C(c1ccc2c(c1)N(Cc1cccc(F)c1)C(=O)c1ccccc1S2)N1CCCC1	·	6%	79µM*	40µM*	79µM*	2%[60.1 µM]	?	Pol kappa inh-2=?
CN(Cc1ccccc1)C(=O)[C@H](Cc1ccc2ccccc2c1)NC(=O)[C@@H]1CCCN1C(=O)Nc1ccccc1[N+](=O)[O-]	·	·	·	·	·	-6%[60.1 µM]	·
COc1ccc(/C=N/NC(=O)c2ccc(O)cc2O)cc1CSc1ccccn1	?	-19%	14µM*	20µM*	?	79µM*	?
SMILES	WRN helicase inh	FEN1 inhibitor	Pol eta inh-1	POLB inh	Pol iota inh	Pol kappa inh-1	Pol eta inh-2	others
O=C1COc2cc(S(=O)(=O)CCC(=O)N3CCN(c4ccccc4)CC3)c(Cl)cc2N1	·	24%	4%	-10%	4%	-8%	·
O=C(CSc1ncc(S(=O)(=O)c2ccc(Cl)cc2)c(=O)[nH]1)Nc1cccc(C(F)(F)F)c1	·	0%	-26%	?	?	-2%	·
O=C(COC(=O)c1cnccn1)Nc1ncc(Cl)cc1Cl	?	2%	22µM*	·	?	-16%	?
CCc1ccc(NS(=O)(=O)c2ccc3[nH]cc(C(=O)N(C)Cc4ccco4)c(=O)c3c2)cc1	-19%[57.1 µM]	-21%	89µM*	45µM*!	?	-24%	?
O=C(/C=C\c1ccco1)NC(=S)Nc1ccccc1O	?	-3%	22µM*	56µM*	?	?	?
CC(C)=NNc1cc([N+](=O)[O-])cc2c1C(=O)N(C)S2=O (centres undefined)	6%	-1%	-7%	-1%	-19%	-4%	·
C#CCOCCOCCOCCNc1nc(N2CCN(C(=O)[C@H](CCC(=O)O)n3cc(C(N)Cc4ccc(O)cc4)nn3)CC2)nc(N2CCN(C(=O)[C@H](Cc3cc4ccccc4[nH]3)n3cc(C(N)CC(C)C)nn3)CC2)n1 (some centres undefined)	·	·	·	-6%	·	·	·
O=C(O)c1ccc(/C=C2\SC(=S)N(Nc3ccccc3)C2=O)cc1	1%[11.6 µM]	-5%	-2%	-23%	?	?	·
Cc1ccc(CSc2nc(-c3ccc(C(C)(C)C)cc3)nc3cc(=O)[nH]n23)cc1	·	-8%	50µM*	?	?	?	85*
NCCCC[C@@H]1NC(=O)[C@H](CCC(=O)O)NC(=O)c2cc([N+](=O)[O-])cc(I)c2OCC[C@@H](C(N)=O)NC1=O	-24%[57.1 µM]	-6%	14µM*	1%	?	25µM*	30*
Cc1oc(-c2ccccc2Cl)nc1Cn1c(SCc2cccc(F)c2)nc2cccnc21	·	-9%	-19%	4%	11%	-8%	·
O=C(CCN1CCCCCC1)c1ccccc1	-19%	6%	-8%	0%	0%	-7%	·
Cc1ccc(NC(=O)Cn2c(=O)n(CCC(=O)NCCc3ccccc3)c(=O)c3ccccc32)cc1	·	-4%	-4%	18%	?	0%	·
Cc1ccc(S(=O)(=O)N2CCC(c3nnc(-c4cccc(C)c4)o3)CC2)cc1	·	-6%	-14%	0%	15%	-3%	·
O=C(O)c1cc(N/N=C/c2ccc3c(c2)OCO3)ccc1Cl	-22%[57.1 µM]	-7%	-5%	33%	21%	-15%	·
O=C(O)COc1ccccc1/C=C1\SC(=S)N(/N=C/c2ccccc2O)C1=O	?	-2%	22µM*	-17%	?	-28%	48*	Pol kappa inh-2=75*
